The nature of experiment [1]: anti-His antibody binders, primary screen, artefact control for SMM control protein annotation, biochemical, small-molecule microarray, 635 nm fluorescence (AID 1128).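 Note: score merges feature fluorescence with signal-to-noise for each printed compound spot.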 Particulars: anti-His Alexa647 antibody binding, higher = more signal.
For experiment [2], the system named is Human papillomavirus type 1a E7 protein (residues 1-88). The experiment in a line: HPV1a E7 small-molecule binders, primary screen, biochemical, small-molecule microarray, residues 1-88, 635 nm (AID 1129). Particulars: small-molecule microarray binding, fluorescence 635 nm; higher = more signal.
Experiment [3] has as its target Focal adhesion kinase 1 (Homo sapiens) (UniProt Q05397). The experiment in a line: small-molecule microarray binders of FAK, primary screen, biochemical, 635/667 nm fluorescence, BSA, DTT (AID 1130).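 Note: composite of spot emission at 667 nm and signal to noise over triplicate slides.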 Particulars: PTK2 binding, 635 nm fluorescence, higher = more signal.
Experiment [4] has as its system Fibrinogen (Alexa647-labelled). The experiment in a line: fibrinogen binders on compound microarrays, profiling panel, artefact control for SMM control-protein annotation, biochemical, small-molecule microarray, 635/667 nm fluorescence (AID 1131).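 Note: z-score merges 667 nm fluorescence with per-spot signal-to-noise over triplicate slides.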 Particulars: fibrinogen-A647 binding fluorescence, higher = more signal.
Experiment [5] deals with Follistatin (Homo sapiens) (UniProt P19883). The experiment in a line: follistatin binders on small-molecule microarrays, primary screen, biochemical, small-molecule microarray, 635/667 nm fluorescence (AID 1132). The following applies: FST binding, 635 nm fluorescence, higher = more signal.
Chain of Follistatin (Homo sapiens) (P19883 whole entry, looked up): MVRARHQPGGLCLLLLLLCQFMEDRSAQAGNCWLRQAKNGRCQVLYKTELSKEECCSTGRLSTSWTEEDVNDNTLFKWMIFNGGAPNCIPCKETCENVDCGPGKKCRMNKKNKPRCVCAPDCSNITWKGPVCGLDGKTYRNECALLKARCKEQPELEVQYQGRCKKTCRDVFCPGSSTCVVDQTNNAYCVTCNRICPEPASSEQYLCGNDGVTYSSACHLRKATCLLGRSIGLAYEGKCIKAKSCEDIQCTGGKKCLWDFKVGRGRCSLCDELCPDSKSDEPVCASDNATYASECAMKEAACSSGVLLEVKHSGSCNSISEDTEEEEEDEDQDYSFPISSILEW
In experiment [6] the target is Fibroblast growth factor 2 (Homo sapiens) (UniProt P09038). Put plainly: FGF2 binders on small-molecule microarrays, primary screen, biochemical, small-molecule microarray, 635/667 nm fluorescence (AID 1133). Particulars: small-molecule microarray binding, FGF2, fluorescence 635/667; higher = more signal.
Chain of Fibroblast growth factor 2 (Homo sapiens) (P09038 whole entry, looked up): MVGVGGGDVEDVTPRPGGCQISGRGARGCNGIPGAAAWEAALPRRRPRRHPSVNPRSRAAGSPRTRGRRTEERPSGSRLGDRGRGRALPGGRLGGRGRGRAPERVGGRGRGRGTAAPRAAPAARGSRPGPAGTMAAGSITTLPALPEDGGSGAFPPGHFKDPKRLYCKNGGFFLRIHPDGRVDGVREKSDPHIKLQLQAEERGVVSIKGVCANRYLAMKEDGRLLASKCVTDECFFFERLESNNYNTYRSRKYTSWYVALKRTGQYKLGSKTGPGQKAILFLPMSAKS
The nature of experiment [7]: mitochondrial membrane potential change in A549 cells, profiling panel, cell-based, JC-1 fluorescence, basal, 24 h, 100 nL (AID 1138).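 Note: A549 lung adenocarcinoma cells under basal conditions with no added stimulus; test concentration not given here.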 Particulars: higher = more signal.
The test system of experiment [8] is Lefty1. Put plainly: Lefty1 binders on small-molecule microarrays, primary screen, biochemical, small-molecule microarray, 635/667 nm fluorescence (AID 1139). Particulars: small-molecule microarray binding, fluorescence 635/667; higher = more signal.
Experiment [9] has as its system wheat germ agglutinin (Triticum aestivum), Alexa647-labelled. Put plainly: wheat germ agglutinin binders on compound microarrays, profiling panel, artefact control for SMM control-protein annotation, biochemical, small-molecule microarray, 635/667 nm fluorescence (AID 1140).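 Note: score merges 667 nm feature emission with signal to noise over triplicate slides.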 Particulars: WGA-A647 binding, 635 nm fluorescence, higher = more signal.
Experiment [10] deals with Luciferin 4-monooxygenase (Photinus pyralis) (UniProt P08659). The experiment in a line: firefly luciferase enzyme inhibitors, primary screen, biochemical, luminescence, purified enzyme, 2006 set (AID 1141).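 Note: cell-free assay with purified firefly luciferase at 100 ng per well in PBS; test concentration not given here.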 The following applies: SteadyGlo luminescence, 30 min, higher = more signal, called active from +8 up or from −8 down.
Chain of Luciferin 4-monooxygenase (Photinus pyralis) (P08659 whole entry, looked up): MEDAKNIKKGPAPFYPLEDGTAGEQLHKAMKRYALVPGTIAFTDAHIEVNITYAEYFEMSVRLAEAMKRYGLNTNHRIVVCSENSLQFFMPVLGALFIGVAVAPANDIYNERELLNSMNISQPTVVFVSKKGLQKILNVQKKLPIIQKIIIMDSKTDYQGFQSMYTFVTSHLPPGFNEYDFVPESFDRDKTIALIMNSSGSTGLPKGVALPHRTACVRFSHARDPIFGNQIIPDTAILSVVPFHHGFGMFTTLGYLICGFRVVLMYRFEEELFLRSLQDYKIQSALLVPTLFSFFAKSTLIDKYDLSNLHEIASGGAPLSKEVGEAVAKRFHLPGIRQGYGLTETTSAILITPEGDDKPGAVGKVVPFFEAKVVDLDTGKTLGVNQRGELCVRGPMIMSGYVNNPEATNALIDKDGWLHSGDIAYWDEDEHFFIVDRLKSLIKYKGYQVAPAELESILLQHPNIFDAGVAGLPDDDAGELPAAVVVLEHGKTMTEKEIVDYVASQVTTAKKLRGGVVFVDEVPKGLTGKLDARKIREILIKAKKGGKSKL
Experiment [11] has as its system Wnt5a (protein binding on small-molecule microarray). Put plainly: Wnt5a binders on small-molecule microarray, primary screen, biophysical, 635/667 nm fluorescence (AID 1142).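 Note: fluorescence read at 667 nm with signal to noise per printed feature.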 Particulars: 635 nm fluorescence, higher = more signal.
Experiment [12] is described as follows: cell viability in Huh7 cells, primary screen, cytotoxicity control for HCV replication inhibitor project, CellTiter-Glo luminescence, basal, 48 h (AID 1143).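 Note: Huh7 hepatoma cells carrying a hepatitis C replication reporter with no stimulus; test concentration not given here.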 The following applies: Huh7 HCV replicon, higher = more signal, called active from +8 up or from −8 down. (In general: Cellular ATP, detected with luciferase, serves as a proxy for viable cell number.)
A short description of experiment [13]: P. aeruginosa biofilm formation inhibitors, primary screen, PAO1 strain, BacTiter-Glo luminescence, LB-PBS (AID 1144). Particulars: 12 h, higher = more signal.
Experiment [14] can be described thus: CREB reporter modulators without forskolin, primary screen, cell-based, PC12, CRE-LacZ reporter, unstimulated (AID 1145). Particulars: no forskolin, luminescence, 4.5 h, higher = more signal, called active from +8 up or from −8 down.
Experiment [15] is described as follows: CREB reporter modulators under forskolin, primary screen, cell-based, PC12, CRE-LacZ reporter, forskolin-stimulated (AID 1146).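 Note: PC12 cells with 6xCRE LacZ reporter stimulated by forskolin 10 µM; beta-galactosidase reporter signal reflecting CREB driven transcription.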 The following applies: luminescence, 4.5 h, higher = more signal, called active from +8 up or from −8 down.
Experiment [16] concerns the target Streptavidin (Streptomyces avidinii) (UniProt P22629). The experiment in a line: streptavidin binders on small-molecule microarray, primary screen, artefact control for SMM compound annotation, biophysical, 635/667 nm fluorescence (AID 1147).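 Note: signal reflects streptavidin binding to arrayed compounds as a control protein.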 The following applies: streptavidin binding, higher = more signal.
A short description of experiment [17]: small-molecule binders of probe aInhba, primary screen, biochemical, small-molecule microarray, 635/667 nm fluorescence (AID 1148).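 Note: score merges 667nm spot fluorescence with signal-to-noise for antibody binding to printed compounds.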 The following applies: higher = more signal.
The target of experiment [18] is Torsin-1A (Homo sapiens) (UniProt O14656). Put plainly: torsin A binders from cell lysate, primary screen, small-molecule microarray, wild-type, 635/667 nm (AID 1149). Particulars: COS7 hTOR1A-WT lysate, 635 nm fluorescence, higher = more signal.
Chain of Torsin-1A (Homo sapiens) (O14656 whole entry, looked up): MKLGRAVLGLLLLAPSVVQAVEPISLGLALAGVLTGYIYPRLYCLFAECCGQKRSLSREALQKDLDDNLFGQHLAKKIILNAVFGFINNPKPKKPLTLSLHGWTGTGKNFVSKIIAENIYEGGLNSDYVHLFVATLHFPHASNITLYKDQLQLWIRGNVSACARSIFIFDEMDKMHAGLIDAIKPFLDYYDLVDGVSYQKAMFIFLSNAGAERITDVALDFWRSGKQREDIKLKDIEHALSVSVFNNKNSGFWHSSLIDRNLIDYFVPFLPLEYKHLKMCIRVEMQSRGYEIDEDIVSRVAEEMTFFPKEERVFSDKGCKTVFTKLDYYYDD
Experiment [19] has the same target. The experiment in a line: small-molecule binders of mutant TOR1A in lysate, primary screen, cell lysate, small-molecule microarray, COS7 lysate, 635/667 nm fluorescence (AID 1150).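 Note: score pools 667 nm emission and signal to noise measuring lysate protein binding.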 Particulars: COS7 hTOR1A mutant lysate, 635 nm fluorescence, higher = more signal.
Experiment [20] deals with Sonic hedgehog protein (Shh). The experiment in a line: small-molecule binders of Shh protein, primary screen, biochemical, small-molecule microarray, 635/667 nm fluorescence (AID 1151).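 Note: Shh protein binding to compounds spotted on small-molecule microarray slides; score combines spot fluorescence intensity with signal-to-noise across triplicate slides.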 Particulars: small-molecule microarray binding, 635 nm fluorescence; higher = more signal.

Calls of active or inactive are those of the source. Unless noted, the rule behind the calls is not given here.

Chain of Focal adhesion kinase 1 (Homo sapiens) (Q05397 whole entry, looked up): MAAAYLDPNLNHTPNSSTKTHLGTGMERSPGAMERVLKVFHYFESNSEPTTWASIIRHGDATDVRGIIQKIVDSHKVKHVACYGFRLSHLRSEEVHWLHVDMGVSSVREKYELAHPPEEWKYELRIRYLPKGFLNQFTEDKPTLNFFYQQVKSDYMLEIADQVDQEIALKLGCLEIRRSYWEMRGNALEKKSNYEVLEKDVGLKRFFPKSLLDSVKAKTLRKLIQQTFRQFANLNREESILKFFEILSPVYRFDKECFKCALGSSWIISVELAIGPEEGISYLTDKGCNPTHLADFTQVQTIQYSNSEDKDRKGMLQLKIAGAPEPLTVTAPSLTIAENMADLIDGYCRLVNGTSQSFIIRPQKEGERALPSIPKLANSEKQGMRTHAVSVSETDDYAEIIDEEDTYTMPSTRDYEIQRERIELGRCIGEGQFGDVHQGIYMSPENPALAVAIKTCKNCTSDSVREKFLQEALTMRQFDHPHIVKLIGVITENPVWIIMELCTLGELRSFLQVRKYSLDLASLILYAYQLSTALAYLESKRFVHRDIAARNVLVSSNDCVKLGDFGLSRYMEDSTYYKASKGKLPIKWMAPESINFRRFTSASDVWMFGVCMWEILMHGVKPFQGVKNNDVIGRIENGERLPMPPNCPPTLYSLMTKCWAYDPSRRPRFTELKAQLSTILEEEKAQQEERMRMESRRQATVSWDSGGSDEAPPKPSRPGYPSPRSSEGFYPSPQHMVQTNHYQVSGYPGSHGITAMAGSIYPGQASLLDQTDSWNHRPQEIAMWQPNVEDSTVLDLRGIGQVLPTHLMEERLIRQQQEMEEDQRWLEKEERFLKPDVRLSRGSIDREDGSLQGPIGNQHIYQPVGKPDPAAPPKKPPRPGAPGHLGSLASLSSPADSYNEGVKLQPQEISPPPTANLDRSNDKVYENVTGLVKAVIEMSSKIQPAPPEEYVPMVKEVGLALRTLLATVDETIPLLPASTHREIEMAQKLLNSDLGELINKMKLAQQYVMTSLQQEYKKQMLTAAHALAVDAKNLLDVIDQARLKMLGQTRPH
Chain of Streptavidin (Streptomyces avidinii) (P22629 whole entry, looked up): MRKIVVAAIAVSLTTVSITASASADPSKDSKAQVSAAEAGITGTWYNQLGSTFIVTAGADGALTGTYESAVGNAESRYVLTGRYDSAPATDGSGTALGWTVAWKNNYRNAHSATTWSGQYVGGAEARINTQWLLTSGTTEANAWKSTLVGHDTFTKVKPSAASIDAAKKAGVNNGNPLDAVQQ

As for `C=C(/C(=C/C[C@H](OC(C)=O)c1ccc(OCCO)cc1)c1cc(C(=O)OC)ccc1OC)C(C)C`, the composite z-score in [1] is 1.16; in [2], 1.08; in experiment [3], 0.413; in experiment [4], 0.812; in experiment [5] it was 1.13; in experiment [6], 1.58. Further, the composite z-score in [8] was 1.55; in experiment [9] it was 0.307; in experiment [11] it was 0.269; in experiment [16] it was 1.17; in [17] it was 0.0589; in [18], 0.287. Also, the composite z-score in experiment [19] came to 1.98; in experiment [20], 1.41. Further, the z-score is 1.75 in experiment [7]; -2.33 (inactive) in experiment [10]; -2.4 (inactive) in [12]; -0.357 (inactive) in experiment [13]; 20.7 (active) in experiment [14]; -0.509 (inactive) in experiment [15].

Consider `CCOC(=O)C1=C[C@@H](C(C)C)N(S(=O)(=O)c2ccc(C)cc2)[C@H]1c1ccccc1F`, for which the composite z-score was 0.654 in experiment [1]; 1.2 in experiment [2]; -0.0031 in experiment [3]; 1.02 in experiment [4]; 0.96 in experiment [5]; 0.307 in experiment [6]. The composite z-score in experiment [8] is 0.187; in experiment [9], 0.927; in experiment [11], 0.197; in experiment [16] it was 1.08; in experiment [17], 0.0816; in experiment [18] it was 0.345. Besides, the values for the composite z-score in experiment [19] and in experiment [20] were 1.15 and 0.394, respectively. The z-score is 2.33 in [7]; 1.82 (inactive) in experiment [10]; -2.77 (inactive) in [12]; -0.0791 (inactive) in experiment [13]; -0.527 (inactive) in [14]; -0.0445 (inactive) in experiment [15].

Take `NC(=O)[C@@H]1[C@H]2C(=O)O[C@H](c3ccccc3)[C@H](c3ccccc3)N2[C@H](c2ccc(OCCO)cc2)[C@@]12C(=O)Nc1ccc(C#CC3=CCCCC3)cc12`: the composite z-score in [1] was found to be 0.823; in [2] it was 1.21; in [3], 1.33; in experiment [4], 1.01; in experiment [5], 1.22; in [6], 0.413. Further, the composite z-score in experiment [8] came to 0.741; in experiment [9], 0.632; in experiment [11] it was 0.0384; in [16], 0.778; in [17] it was 0.0047; in [18], 0.618. Also, the values for the composite z-score in experiment [19] and in experiment [20] were 0.817 and 1.24, respectively. Besides, the z-score is -1.87 in experiment [7]; -2.48 (inactive) in experiment [10]; -6.11 (inactive) in [12]; -1.74 (inactive) in experiment [13]; -1.28 (inactive) in [14]; -0.546 (inactive) in experiment [15].

With `COC(=O)[C@@]1(Cc2ccc(OC)cc2)[C@H]2c3cc(C(=O)N(C)C)n(Cc4ccc(C(F)(F)F)nc4)c3C[C@H]2CN1C(=O)c1ccccc1`, the composite z-score was 0.598 in experiment [1]; 0.846 in [2]; 1.2 in experiment [3]; 0.843 in experiment [4]; -0.0313 in experiment [5]; -0.49 in experiment [6]. For the same compound, the composite z-score is -0.501 in [8]; 0.833 in experiment [9]; 0.24 in experiment [11]; 0.365 in experiment [16]; 0.397 in [17]; -0.0912 in experiment [18]. The results for the composite z-score in experiment [19] and in experiment [20] were 0.0628 and -0.709, respectively. The z-score in [7] was 0.549; in [10] it was 0.678 (inactive); in experiment [12] it was 0.398 (inactive); in [13], -0.123 (inactive); in [14] it was 0.59 (inactive); in [15] it was 1.54 (inactive).

`CCC(CC)C(O)C1C=CC2C(=O)N(c3ccccc3)C(=O)C2N1Nc1ccccc1` (stereo not given): the composite z-score in experiment [1] was determined as 1.51; in experiment [2], 1.25; in experiment [3], 0.633; in experiment [4], 1; in experiment [5], 1.06; in [6], 0.514. Further, the composite z-score in experiment [8] is 0.858; in experiment [9] it was 1.03; in experiment [11] it was 0.213; in experiment [16], 1.21; in experiment [17], 0.948; in experiment [18] it was -0.0952. The figures for the composite z-score in [19] and in experiment [20] were 0.423 and 0.494, respectively. Moreover, the z-score in [7] was -0.117; in experiment [10], -1.9 (inactive); in [12], -0.125 (inactive); in experiment [13], -1.63 (inactive); in [14], 1.01 (inactive); in experiment [15], -0.814 (inactive).

Source of the values: PubChem BioAssay.
